# Values joined by “and” are separate entries in the source; they are usually repeats but may differ in a detail not shown here. Equal values may be shown once. Results filed as inconclusive are left out. A call without a number means that no potency is given here. More than one record can exist for a structure, and the calls need not agree. Active and inactive are the calls of the source. Calls follow the shape of the dose curve; as a rule, active = well fitted curve in the direction sought with a large enough effect; inconclusive = small, poorly fitted or top-dose-only effect, or another doubt; inactive = no such curve, though single readings can be large; an effect the other way counts as inactive or inconclusive.
# Assays:
# [1] = target: Voltage-gated inwardly rectifying potassium channel KCNH2 (Homo sapiens) (UniProt Q12809); test: qHTS Assay for Small Molecule Inhibitors of the Human hERG Channel Activity (AID 588834);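 also: lower thallium flux fluorescence means stronger hERG block; nearly all actives have a fitted effect of over 50% in size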; also: potency is read from the fitted curve at half-maximal effect
# Voltage-gated inwardly rectifying potassium channel KCNH2 (Homo sapiens), sequence (Q12809 whole entry, looked up): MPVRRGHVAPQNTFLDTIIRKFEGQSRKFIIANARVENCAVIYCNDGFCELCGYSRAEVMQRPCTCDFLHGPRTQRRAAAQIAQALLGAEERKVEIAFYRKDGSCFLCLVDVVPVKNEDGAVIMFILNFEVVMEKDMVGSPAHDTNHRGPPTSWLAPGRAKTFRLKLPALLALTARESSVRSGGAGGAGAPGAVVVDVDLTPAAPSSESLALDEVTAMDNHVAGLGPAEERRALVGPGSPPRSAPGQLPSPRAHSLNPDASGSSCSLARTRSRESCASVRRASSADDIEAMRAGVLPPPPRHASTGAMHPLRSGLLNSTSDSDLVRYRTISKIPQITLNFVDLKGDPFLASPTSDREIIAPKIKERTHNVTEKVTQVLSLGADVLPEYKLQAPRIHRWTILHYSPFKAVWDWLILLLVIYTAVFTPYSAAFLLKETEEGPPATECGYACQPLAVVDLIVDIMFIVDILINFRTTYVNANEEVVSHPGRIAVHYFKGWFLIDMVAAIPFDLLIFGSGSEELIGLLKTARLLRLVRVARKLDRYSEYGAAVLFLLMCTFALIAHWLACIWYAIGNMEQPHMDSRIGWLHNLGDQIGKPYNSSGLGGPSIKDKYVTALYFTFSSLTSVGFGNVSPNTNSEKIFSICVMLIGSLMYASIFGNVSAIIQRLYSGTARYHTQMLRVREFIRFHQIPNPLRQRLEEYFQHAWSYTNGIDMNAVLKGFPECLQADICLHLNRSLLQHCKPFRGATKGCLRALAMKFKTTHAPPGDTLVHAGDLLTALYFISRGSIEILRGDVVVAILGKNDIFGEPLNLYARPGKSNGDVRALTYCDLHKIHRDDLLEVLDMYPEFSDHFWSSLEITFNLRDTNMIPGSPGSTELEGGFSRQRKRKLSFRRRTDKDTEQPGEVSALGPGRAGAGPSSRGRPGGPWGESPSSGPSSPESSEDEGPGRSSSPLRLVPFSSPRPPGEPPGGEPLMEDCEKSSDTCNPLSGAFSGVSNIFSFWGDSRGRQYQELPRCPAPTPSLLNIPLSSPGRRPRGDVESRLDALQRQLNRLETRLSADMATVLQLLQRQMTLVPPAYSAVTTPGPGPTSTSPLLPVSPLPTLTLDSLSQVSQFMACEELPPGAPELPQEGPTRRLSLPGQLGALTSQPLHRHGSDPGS
# Procedure, shortened: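 Step 1: BacMam hERG transduction of U2OS, 4 hrs RT. Step 2: overnight 37 °C, plate 2000 cells/well, 4 hr. Step 3: FluxOR load, compound 10 min, stimulate, read fluorescence.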
# [2] = target: Luciferin 4-monooxygenase (Photinus pyralis) (UniProt P08659); test: Biochemical firefly luciferase enzyme assay for NPC (AID 624030); also: nearly all actives have a fitted effect of over 70% in size; also: potency is read from the fitted curve at half-maximal effect
# Luciferin 4-monooxygenase (Photinus pyralis), sequence (P08659 whole entry, looked up): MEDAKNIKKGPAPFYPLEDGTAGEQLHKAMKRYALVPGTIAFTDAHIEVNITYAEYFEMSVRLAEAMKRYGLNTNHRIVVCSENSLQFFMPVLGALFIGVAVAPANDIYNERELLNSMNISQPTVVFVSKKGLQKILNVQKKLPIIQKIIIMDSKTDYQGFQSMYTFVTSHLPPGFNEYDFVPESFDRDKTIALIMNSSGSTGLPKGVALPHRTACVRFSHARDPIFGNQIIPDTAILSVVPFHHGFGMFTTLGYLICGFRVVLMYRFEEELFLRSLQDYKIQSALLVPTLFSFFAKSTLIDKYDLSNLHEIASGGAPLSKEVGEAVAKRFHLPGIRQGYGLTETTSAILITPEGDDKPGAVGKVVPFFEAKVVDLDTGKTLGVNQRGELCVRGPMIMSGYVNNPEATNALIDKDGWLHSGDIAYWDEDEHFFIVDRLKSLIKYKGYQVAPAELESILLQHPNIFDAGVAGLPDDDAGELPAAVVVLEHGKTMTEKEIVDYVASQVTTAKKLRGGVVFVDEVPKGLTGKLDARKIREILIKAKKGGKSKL
# Procedure, shortened: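 Counter-screen for direct inhibition of the luciferase enzyme by approved-drug library compounds, run at 10 nM enzyme in 50 mM Tris acetate (final). Luminescence was read within 5 min of enzyme-buffer addition and normalized to PTC124 versus DMSO (0%).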
# [3] = S16 Schwann cell viability assay (CellTiter-Glo assay) (AID 624031);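 also: native untransfected S16 rat Schwann cells; cellular ATP luminescence as a viability measure; series mostly up to about 58 µM; nearly all actives have a fitted effect of over 70% in size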
# Procedure, shortened: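 Parental S16 cells, 24 h compound, 37 °C. ATP-luminescence viability; DMSO = 0% activity, empty wells as reference; curves classified by fit quality and efficacy.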
# [4] = S16 Schwann cell PMP22 intronic element firefly luciferase assay (AID 624032); also: nearly all actives have a fitted effect of over 30% in size; also: potency is read from the fitted curve at half-maximal effect
# Procedure, shortened: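 Rat S16 Schwann cells stably carrying a PMP22 intronic element-driven Fluc reporter were seeded overnight, then exposed to compounds for 24 h at 37 °C. Luminescence was normalized to PTC124 (positive control) and DMSO (0% activity).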
SMILES,Potency [1],Potency [2],Potency [3],Potency [4]
c1ccc(-c2ccccn2)nc1,inactive,–,–,–
CC1(C)C[C@@H]1C(=O)N/C(=C\CCCCSC[C@H](N)C(=O)O)C(=O)O,inactive,inactive,inactive,inactive
CC(C)Cc1ccc([C@H](C)C(=O)O)cc1,inactive,inactive,–,–
CCCCCCCCCCCCCCCCCC(=O)OC(CC(=O)O)C[N+](C)(C)C (stereo not drawn),inactive,–,–,–
COc1ccc(/C=C/C(=O)Nc2ccccc2C(=O)O)cc1OC,inactive,0.181 µM (active),inactive,inactive
COC(=O)C1=C(C)NC(C)=C(C(=O)OCC(C)C)C1c1ccccc1[N+](=O)[O-] (stereo not drawn),–,–,–,32.2 µM (active)
Cc1[nH]cnc1CN1CCc2c(c3ccccc3n2C)C1=O,–,inactive,inactive,inactive
CCCSc1ccc2nc(NC(=O)OC)[nH]c2c1,inactive,–,inactive,–
Cc1c(Nc2ncccc2C(=O)O)cccc1C(F)(F)F,inactive,–,inactive,inactive
CC1OC1P(=O)(O)O (stereo not drawn),–,inactive,inactive,inactive
CC(N)C(=O)OC(C)(C)Cc1ccc(Cl)cc1 (stereo not drawn),–,inactive,inactive,inactive
CN(C)c1ccc(C(=C2C=CC(=[N+](C)C)C=C2)c2ccccc2)cc1,7.08 µM (active),–,–,inactive
c1ccc2sc(SN3CCOCC3)nc2c1,inactive,–,inactive,inactive
COc1cc(/C=C/C(=O)CC(=O)/C=C/c2ccc(O)c(OC)c2)ccc1O,–,–,inactive,20.3 µM (active)
CCC1C(=O)OCC1Cc1cncn1C (stereo not drawn),–,inactive,inactive,inactive
COC(=O)C1=C(C)NC(C)=C(C(=O)OCC(C)=O)C1c1ccccc1[N+](=O)[O-] (stereo not drawn),–,inactive,–,–
CC(C(=O)O)c1ccc2c(c1)[nH]c1ccc(Cl)cc12 (stereo not drawn),inactive,–,inactive,inactive
O=C(CCN1CCN(CCO)CC1)N1c2ccccc2Sc2ccc(C(F)(F)F)cc21,–,inactive,inactive,–
CCCCCCCCCCCC(=O)[O][Sn]([CH2]CCC)([CH2]CCC)[O]C(=O)CCCCCCCCCCC,inactive,–,inactive,9.07 µM (active)
CCCCC[C@H](O)/C=C/[C@@H]1[C@@H](C/C=C\CCCC(=O)O)[C@@H](O)C[C@H]1O,inactive,inactive,inactive,inactive
COc1ccc(-c2cc(=S)ss2)cc1,inactive,–,inactive,inactive
CN1[C@@H]2CC[C@H]1CC(OC(=O)C(CO)c1ccccc1)C2 (stereo partly drawn),–,–,inactive,inactive

SMILES,Potency [1],Potency [2],Potency [3],Potency [4]
CO[C@@]1(NC(=O)Cc2cccs2)C(=O)N2C(C(=O)O)=C(COC(N)=O)CS[C@@H]21,–,inactive,–,–
Cc1c(N)c(=O)n(-c2ccccc2)n1C,–,inactive,–,–
CN1CCN(c2cc3c(nn2)Oc2ccccc2N3C)CC1,inactive,–,inactive,–
Nc1ccc(C(=O)O)c(O)c1,inactive,inactive,inactive,inactive
O=C(O)/C=C/C(O)c1ccc(Cl)cc1 (stereo not drawn),inactive,inactive,inactive,inactive
O=C(O)[C@H](CC(=O)N1C[C@H]2CCCC[C@H]2C1)Cc1ccccc1,inactive,inactive,inactive,inactive
CC(=O)[C@]1(O)Cc2c(O)c3c(c(O)c2[C@@H](O[C@H]2C[C@H](N)[C@H](O)[C@H](C)O2)C1)C(=O)c1c(O)cccc1C3=O,inactive,–,inactive,–
O=C(/C=C/c1ccccc1)NCCO,–,–,inactive,inactive
N=C(N)N,–,inactive,–,–
O=C1CN(/N=C/c2ccc(-c3ccc([N+](=O)[O-])cc3)o2)C(=O)N1,–,inactive,inactive,inactive
CC1(C)[C@@H](O)CC[C@]2(C)[C@H]3C(=O)C=C4[C@@H]5C[C@@](C)(C(=O)O)CC[C@]5(C)CC[C@@]4(C)[C@]3(C)CC[C@@H]12,–,inactive,inactive,8.09 µM (active)
Cc1nc2ccccc2n1Cc1ccc(Cl)cc1,inactive,–,–,inactive
CCCC(=O)OC[C@@H](OC(=O)CCC)[C@@H](OC(=O)CCC)[C@H](Cn1c2nc(=O)[nH]c(=O)c-2nc2cc(C)c(C)cc21)OC(=O)CCC,10 µM (active),inactive,–,14.4 µM (active)
CCOc1ccc2nc(S(N)(=O)=O)sc2c1,inactive,–,inactive,inactive
CC(=O)c1ccc(OCC(=O)N2CCCCC2)cc1,–,inactive,–,–
O=C(Nc1ccc(C(=O)O)c(O)c1)c1ccccc1,inactive,–,inactive,inactive
Nc1c(CC(=O)O)cccc1C(=O)c1ccc(Br)cc1,inactive,–,inactive,inactive
NC(=O)C(c1ccccc1)(c1ccccc1)[C@@H]1CCN(CCc2ccc3c(c2)CCO3)C1,–,inactive,inactive,–
Cc1ccc(C(=O)c2ccc(CC(=O)O)n2C)cc1,inactive,–,inactive,inactive
O=c1[nH]c2ccccc2n1CCCN1CCN(C(c2ccccc2)c2ccccc2)CC1,3.55 µM (active),inactive,–,8.09 µM (active)
